Experimental data taken from publication PMC5540273 (PLoS ONE, 2017).

Experiments:
Conditions in all cases: concentration: 1 μM, replicates: in singlicate; n = 1
[1] = tested on: T1, RSK2(Kin.Dom.2-C-terminal)
T1 construct: gene RPS6KA3

[2] = tested on: T2, RSK3(Kin.Dom.1-N-terminal)
T2 construct: gene RPS6KA2

[3] = tested on: T3, RSK3(Kin.Dom.2-C-terminal)
T3 construct: gene RPS6KA2

[4] = tested on: T4, RSK4(Kin.Dom.1-N-terminal)
T4 construct: gene RPS6KA6

[5] = tested on: T5, RSK4(Kin.Dom.2-C-terminal)
T5 construct: gene RPS6KA6

S6K1 = tested on: S6K1
SBK1 = tested on: SBK1
SGK2 = tested on: SGK2
SGK3 = tested on: SGK3
SGK = tested on: SGK
SIK2 = tested on: SIK2
SIK = tested on: SIK
SLK = tested on: SLK
SNARK = tested on: T6, SNARK
T6 construct: gene NUAK2

SNRK = tested on: SNRK
SRC = tested on: SRC
SRMS = tested on: SRMS
SRPK1 = tested on: SRPK1
SRPK2 = tested on: SRPK2
SRPK3 = tested on: SRPK3
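Note: KINOMEscan kinase panel screen.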

Compound	%Inh [1] [%]	%Inh [2] [%]	%Inh [3] [%]	%Inh [4] [%]	%Inh [5] [%]	%Inh (S6K1) [%]	%Inh (SBK1) [%]	%Inh (SGK2) [%]	%Inh (SGK3) [%]	%Inh (SGK) [%]	%Inh (SIK2) [%]	%Inh (SIK) [%]	%Inh (SLK) [%]	%Inh (SNARK) [%]	%Inh (SNRK) [%]	%Inh (SRC) [%]	%Inh (SRMS) [%]	%Inh (SRPK1) [%]	%Inh (SRPK2) [%]	%Inh (SRPK3) [%]
Cn1ccc2ncnc(Oc3ccc(NC(=O)Nc4ccccc4)cc3)c21	0	12	0	0	0	0	0	7	28	1	27	0	22	19	33	11	0	0	0	9
Nc1nc(-c2nccs2)c(-c2ccnc3ccccc23)s1 [GW693542]	88	0	0	0	50	0	9	0	6	0	0	0	9	8	0	0	0	20	0	31
Fc1cc(Cl)ccc1Nc1ccnc2cc(-c3ccc(CN4CCCCC4)o3)ccc12 [GW560116]	25	0	24	0	88	29	2	0	0	3	22	9	0	0	0	90.8	0	0	35	0
O=C(Nc1n[nH]c2cc(-c3cccc(F)c3F)ccc12)C1CC1 [SB-733894]	0	52	0	0	0	22	11	29	12	32	0	0	0	1	3	0	3	44	22	5
COc1ccccc1-c1ccc2c(NC(=O)C3CC3)n[nH]c2n1 [SB-711239]	7	0	0	4	22	7	68	4	3	0	0	3	8	8	14	6	0	0	31	13
Cc1cccc(-c2nc(C)cc(Nc3ccncc3)n2)n1 [GSK257997]	22	0	0	0	0	1	4	0	6	0	0	0	42	4	0	0	0	35	0	11
CS(=O)(=O)c1ccc(-c2c(-c3ncn[nH]3)sc(N3CCOCC3)c2C#N)cc1	0	0	98	0	100	10	0	0	24	0	0	39	3	0	7	0	0	0	0	0
Cc1c(O)cccc1Nc1ccnc2ccc(C(F)(F)F)cc12.Cl [GW466413]	16	0	0	4	0	0	0	0	2	0	0	0	8	0	0	79	1	21	0	0
CN(C)CCN(C)C(=O)c1cc(-c2ccncc2)c(-c2ccc(Cl)c(O)c2)o1.Cl.Cl [SB-710397]	29	8	0	0	76	15	23	9	0	0	0	0	91.7	0	0	11	0	0	18	0
CCCc1ccc(S(=O)(=O)NC2CCN(c3ccnc(Nc4ccc(F)cc4)n3)C2)cc1 (centres unmarked) [GSK1379715]	20	13	0	0	0	0	5	0	0	0	0	0	0	0	0	48	0	0	17	6
